The target of experiment [1] is T1, Ephrin type-B receptor 1 (Homo sapiens) (UniProt P54762).
T1 sequence (whole entry): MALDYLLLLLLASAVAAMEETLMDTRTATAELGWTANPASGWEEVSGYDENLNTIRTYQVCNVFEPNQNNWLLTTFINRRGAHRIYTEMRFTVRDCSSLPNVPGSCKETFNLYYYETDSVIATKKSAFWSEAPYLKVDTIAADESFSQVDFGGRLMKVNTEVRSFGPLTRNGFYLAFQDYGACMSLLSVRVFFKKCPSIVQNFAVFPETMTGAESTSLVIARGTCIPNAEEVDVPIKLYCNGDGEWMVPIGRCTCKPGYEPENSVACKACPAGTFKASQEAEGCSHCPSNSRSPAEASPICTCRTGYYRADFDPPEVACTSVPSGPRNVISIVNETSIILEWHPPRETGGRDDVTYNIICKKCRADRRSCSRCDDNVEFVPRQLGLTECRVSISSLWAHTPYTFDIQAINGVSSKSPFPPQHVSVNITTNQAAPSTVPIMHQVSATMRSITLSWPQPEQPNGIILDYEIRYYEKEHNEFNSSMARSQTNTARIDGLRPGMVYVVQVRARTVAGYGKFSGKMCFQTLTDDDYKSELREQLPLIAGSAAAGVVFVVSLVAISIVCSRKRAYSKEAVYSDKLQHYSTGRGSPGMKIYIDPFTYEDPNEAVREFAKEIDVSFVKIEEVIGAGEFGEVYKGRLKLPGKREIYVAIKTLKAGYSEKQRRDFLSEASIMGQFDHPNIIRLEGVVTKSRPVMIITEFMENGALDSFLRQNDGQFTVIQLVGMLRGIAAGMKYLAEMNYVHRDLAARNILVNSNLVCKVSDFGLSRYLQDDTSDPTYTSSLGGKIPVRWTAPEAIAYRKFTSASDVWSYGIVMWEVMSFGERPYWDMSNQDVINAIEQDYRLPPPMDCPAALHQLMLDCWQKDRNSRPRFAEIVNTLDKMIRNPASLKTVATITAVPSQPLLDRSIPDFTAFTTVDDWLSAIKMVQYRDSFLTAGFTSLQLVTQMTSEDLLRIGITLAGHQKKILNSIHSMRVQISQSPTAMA
The note with it: at 10 µM.

Experiment [2] deals with T2, Ephrin type-B receptor 2 (Homo sapiens) (UniProt P29323).
T2 sequence (whole entry): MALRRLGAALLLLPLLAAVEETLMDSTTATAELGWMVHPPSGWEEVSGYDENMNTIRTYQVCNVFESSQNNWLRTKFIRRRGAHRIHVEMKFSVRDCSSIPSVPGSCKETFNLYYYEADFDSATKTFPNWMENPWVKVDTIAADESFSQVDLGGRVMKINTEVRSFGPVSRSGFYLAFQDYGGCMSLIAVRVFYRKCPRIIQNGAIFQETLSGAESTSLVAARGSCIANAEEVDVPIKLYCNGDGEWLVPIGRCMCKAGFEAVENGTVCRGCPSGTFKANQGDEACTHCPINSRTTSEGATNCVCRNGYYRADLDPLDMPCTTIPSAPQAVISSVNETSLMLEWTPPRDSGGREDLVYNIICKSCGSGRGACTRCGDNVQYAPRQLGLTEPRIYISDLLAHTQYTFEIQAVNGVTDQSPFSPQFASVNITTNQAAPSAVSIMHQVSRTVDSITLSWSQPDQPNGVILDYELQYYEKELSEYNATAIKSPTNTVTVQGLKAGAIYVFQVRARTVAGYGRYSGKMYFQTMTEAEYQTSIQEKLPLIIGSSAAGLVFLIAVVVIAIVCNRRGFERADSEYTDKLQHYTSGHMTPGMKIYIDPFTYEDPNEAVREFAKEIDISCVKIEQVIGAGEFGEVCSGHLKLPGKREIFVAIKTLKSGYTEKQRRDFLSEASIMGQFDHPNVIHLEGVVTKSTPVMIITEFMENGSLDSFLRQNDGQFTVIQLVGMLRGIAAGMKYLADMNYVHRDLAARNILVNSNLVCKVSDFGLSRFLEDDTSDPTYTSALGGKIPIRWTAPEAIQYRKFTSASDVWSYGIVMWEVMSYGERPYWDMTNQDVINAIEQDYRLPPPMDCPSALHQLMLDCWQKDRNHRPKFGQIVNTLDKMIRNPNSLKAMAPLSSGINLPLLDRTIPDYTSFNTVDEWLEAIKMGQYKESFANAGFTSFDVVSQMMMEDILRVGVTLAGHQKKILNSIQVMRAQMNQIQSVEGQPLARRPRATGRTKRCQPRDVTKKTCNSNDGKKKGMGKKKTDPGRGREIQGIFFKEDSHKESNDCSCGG
The following applies: at 1 µM.

In experiment [3] the target is T2, Ephrin type-B receptor 2 (Homo sapiens). The following applies: at 10 µM.
Experiment [4] has as its target T3, Ephrin type-B receptor 3 (Homo sapiens) (UniProt P54753).
T3 sequence (whole entry): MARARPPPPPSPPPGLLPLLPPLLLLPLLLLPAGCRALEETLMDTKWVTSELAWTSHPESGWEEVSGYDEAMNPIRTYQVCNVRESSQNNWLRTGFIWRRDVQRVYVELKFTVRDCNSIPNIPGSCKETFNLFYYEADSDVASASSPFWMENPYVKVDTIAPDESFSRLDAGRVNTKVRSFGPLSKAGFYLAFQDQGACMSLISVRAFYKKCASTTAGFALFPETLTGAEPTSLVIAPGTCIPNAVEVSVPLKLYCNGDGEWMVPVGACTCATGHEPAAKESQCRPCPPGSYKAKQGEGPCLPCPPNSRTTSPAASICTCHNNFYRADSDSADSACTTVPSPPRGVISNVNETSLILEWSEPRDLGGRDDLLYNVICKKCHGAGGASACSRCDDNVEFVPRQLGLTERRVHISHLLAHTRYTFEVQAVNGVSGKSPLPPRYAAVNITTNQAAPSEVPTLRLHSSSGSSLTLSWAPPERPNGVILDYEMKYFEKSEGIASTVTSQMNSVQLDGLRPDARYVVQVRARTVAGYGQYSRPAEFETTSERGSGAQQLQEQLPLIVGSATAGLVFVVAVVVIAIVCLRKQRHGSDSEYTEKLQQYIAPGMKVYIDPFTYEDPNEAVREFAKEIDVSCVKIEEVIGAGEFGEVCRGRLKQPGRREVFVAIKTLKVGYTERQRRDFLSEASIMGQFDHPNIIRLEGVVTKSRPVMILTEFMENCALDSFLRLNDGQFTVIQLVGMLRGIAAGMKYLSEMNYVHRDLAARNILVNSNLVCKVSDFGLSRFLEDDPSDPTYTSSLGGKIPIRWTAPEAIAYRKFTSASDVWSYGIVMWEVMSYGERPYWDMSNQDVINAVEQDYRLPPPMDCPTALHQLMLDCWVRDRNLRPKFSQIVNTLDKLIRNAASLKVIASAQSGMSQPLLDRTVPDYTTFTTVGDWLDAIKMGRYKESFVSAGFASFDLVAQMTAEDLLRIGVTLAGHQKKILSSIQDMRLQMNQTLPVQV
The note with it: at 1 µM.

Experiment [5] has as its target T3, Ephrin type-B receptor 3 (Homo sapiens). The following applies: at 10 µM.
The target of experiment [6] is T4, Ephrin type-B receptor 4 (Homo sapiens) (UniProt P54760).
T4 sequence (whole entry): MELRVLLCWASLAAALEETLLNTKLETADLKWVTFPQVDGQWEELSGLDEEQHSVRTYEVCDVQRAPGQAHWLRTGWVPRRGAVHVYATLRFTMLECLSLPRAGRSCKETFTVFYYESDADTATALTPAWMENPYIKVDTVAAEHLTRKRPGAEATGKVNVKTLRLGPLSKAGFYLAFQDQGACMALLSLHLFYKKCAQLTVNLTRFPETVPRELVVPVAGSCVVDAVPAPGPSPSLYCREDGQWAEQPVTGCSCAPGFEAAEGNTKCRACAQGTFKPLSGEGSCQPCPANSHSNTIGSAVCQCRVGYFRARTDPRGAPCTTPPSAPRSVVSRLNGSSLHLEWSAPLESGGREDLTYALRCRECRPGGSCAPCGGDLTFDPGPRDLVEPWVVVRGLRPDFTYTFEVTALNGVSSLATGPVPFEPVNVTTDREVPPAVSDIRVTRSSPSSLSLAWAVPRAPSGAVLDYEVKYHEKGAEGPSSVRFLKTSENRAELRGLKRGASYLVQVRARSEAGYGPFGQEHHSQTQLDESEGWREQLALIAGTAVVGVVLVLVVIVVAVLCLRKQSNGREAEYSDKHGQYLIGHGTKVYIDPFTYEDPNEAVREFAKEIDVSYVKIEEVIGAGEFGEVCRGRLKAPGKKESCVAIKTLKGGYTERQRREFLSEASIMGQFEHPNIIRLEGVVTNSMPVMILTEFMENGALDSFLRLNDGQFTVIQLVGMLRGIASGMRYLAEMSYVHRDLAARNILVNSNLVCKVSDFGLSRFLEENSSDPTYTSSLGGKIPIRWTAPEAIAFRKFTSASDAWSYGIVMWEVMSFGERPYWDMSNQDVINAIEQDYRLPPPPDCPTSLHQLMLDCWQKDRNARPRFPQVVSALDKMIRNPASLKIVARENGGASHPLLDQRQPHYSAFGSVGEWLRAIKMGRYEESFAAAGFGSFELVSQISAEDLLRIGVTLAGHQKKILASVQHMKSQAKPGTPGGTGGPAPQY
The following applies: at 1 µM.

Experiment [7] deals with T4, Ephrin type-B receptor 4 (Homo sapiens). The following applies: at 10 µM.
Experiment [8] addresses Receptor tyrosine-protein kinase erbB-4 (Homo sapiens) (UniProt Q15303). The note with it: at 1 µM.
Experiment [9] has the same target. The note with it: at 10 µM.
Experiment [10] concerns the target Focal adhesion kinase 1 (Homo sapiens) (UniProt Q05397). The following applies: at 1 µM.

Structures are written as SMILES.

For orientation: residual activity means the signal under treatment as a percentage of the control signal.

Chain of Receptor tyrosine-protein kinase erbB-4 (Homo sapiens) (Q15303 whole entry): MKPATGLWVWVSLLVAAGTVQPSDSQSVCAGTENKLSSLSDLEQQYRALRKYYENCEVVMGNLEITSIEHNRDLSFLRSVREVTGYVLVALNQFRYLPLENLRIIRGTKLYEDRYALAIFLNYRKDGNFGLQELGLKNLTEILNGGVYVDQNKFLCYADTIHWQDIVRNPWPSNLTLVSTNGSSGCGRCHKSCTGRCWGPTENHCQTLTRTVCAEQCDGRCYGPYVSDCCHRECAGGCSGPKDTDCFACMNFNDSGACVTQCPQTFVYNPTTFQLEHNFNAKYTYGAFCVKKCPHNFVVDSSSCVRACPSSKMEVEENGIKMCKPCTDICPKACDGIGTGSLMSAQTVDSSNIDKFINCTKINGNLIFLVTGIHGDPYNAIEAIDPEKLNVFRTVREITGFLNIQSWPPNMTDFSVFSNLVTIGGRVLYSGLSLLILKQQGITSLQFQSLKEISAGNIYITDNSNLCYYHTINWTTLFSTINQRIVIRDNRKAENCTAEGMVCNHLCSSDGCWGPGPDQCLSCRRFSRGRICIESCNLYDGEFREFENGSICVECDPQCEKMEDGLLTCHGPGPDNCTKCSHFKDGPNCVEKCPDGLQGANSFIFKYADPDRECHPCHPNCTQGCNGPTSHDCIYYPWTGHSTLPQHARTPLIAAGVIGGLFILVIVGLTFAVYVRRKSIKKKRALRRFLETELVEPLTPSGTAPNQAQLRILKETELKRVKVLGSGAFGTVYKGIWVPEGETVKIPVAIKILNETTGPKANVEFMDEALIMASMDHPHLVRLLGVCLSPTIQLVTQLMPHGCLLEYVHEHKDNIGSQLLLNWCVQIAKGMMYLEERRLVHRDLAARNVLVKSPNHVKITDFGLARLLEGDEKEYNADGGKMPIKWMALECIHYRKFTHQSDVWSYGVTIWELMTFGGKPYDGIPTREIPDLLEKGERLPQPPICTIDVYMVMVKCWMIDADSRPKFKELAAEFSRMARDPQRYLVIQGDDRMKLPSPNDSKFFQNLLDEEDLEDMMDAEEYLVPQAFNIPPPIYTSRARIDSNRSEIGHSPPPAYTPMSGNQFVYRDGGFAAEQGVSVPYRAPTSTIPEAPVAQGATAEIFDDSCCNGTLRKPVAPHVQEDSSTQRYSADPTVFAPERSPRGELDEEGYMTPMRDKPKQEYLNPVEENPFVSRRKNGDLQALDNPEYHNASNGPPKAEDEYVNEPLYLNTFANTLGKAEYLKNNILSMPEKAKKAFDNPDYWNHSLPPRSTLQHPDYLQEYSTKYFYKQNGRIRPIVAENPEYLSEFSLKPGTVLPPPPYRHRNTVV
Chain of Focal adhesion kinase 1 (Homo sapiens) (Q05397 2-1052 limits assumed): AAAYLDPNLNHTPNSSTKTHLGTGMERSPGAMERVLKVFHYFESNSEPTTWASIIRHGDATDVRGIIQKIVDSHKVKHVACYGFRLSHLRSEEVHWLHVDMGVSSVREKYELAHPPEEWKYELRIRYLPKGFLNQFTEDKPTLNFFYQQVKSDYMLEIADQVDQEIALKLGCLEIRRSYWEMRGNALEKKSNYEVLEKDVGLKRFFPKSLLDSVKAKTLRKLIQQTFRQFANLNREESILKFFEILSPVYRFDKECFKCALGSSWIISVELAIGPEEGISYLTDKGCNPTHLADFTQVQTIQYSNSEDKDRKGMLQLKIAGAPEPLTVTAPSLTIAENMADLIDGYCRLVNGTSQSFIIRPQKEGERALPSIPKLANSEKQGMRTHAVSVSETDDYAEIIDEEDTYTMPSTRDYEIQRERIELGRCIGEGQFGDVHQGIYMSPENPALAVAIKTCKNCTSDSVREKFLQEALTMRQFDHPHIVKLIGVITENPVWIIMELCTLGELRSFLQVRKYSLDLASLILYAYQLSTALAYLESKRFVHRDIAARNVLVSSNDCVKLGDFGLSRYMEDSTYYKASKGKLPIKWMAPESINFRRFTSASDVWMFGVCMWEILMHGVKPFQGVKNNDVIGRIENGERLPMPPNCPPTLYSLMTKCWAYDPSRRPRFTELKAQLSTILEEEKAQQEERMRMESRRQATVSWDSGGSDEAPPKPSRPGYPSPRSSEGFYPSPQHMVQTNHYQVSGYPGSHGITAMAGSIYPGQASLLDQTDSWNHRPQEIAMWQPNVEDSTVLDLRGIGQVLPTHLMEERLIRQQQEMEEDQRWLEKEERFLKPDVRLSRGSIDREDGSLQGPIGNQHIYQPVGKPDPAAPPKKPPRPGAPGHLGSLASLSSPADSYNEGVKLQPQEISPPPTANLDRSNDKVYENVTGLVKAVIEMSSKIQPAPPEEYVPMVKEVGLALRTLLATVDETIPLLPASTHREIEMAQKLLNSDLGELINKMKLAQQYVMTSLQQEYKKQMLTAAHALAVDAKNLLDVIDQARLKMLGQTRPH

`Ic1cccc(CSc2nnc(-c3ccncc3)o2)c1`: the residual activity is 84% in [1]; 106% in experiment [2]; 109% in [3]; 104% (inactive) in experiment [4]; 101% in experiment [5]; 84% in [6]. In addition, the residual activity in [7] was found to be 84%; in experiment [8], 94%; in experiment [9], 91%; in experiment [10], 96%.

The record behind these values is ChEMBL document CHEMBL2218924, “A broad activity screen in support of a chemogenomic map for kinase signalling research and drug discovery” (Biochem J, 2013).
